According to PubChem BioAssay (NCATS):
Records with an inconclusive call do not appear. Values without a mark were called inactive. Active and inactive are the calls of the source. The call rests on the fitted dose curve.

The molecules below were run against Nucleoprotein (Lymphocytic choriomeningitis virus (strain Armstrong)) (UniProt P09992) (assay: qHTS for Inhibitors of the Functional Ribonucleoprotein Complex (vRNP) of Lymphocytic Choriomeningitis Arenaviruses (LCMV): LCMV Primary Screen - GLuc reporter signal (AID 1347086; further: nearly all actives have a fitted effect of over 70% in size)). Details: LCMV minigenome vRNP cell assay, Gaussia luciferase reporter; series mostly up to 57.5 µM; activity change, negative = inhibition: at the top concentration.
On the % scale 0 is the no-effect control and ±100 the full control effect.

Nucleoprotein (Lymphocytic choriomeningitis virus (strain Armstrong)), sequence (P09992 whole entry, looked up): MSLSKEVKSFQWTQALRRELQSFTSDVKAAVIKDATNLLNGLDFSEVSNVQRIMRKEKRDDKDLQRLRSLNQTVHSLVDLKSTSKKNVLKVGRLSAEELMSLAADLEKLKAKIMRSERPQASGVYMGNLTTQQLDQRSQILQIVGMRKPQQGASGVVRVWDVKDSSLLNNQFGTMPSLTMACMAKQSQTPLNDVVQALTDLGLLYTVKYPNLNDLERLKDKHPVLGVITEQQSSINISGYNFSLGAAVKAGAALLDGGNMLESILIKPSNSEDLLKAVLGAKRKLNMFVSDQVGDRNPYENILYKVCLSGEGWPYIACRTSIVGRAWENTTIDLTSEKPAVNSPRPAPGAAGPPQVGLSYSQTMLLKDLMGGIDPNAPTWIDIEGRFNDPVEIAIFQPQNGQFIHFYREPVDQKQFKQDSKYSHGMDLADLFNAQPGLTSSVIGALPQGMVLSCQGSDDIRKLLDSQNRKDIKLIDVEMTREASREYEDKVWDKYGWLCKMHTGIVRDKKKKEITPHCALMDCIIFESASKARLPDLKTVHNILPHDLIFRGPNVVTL

| Structure (SMILES) | activity change, negative = inhibition | Potency |
| --- | --- | --- |
| Cc1ncc(CSSCc2cnc(C)c(O)c2CO)c(CO)c1O | 1.17% |  |
| CC1(C)OC[C@@H](COC(=O)CCc2ccc(OC[C@@H](O)CNCCNC(=O)N3CCOCC3)cc2)O1 | 8.3% |  |
| Cc1ccc(Nc2c(F)cccc2Cl)c(CC(=O)O)c1 | -3.66% |  |
| COc1ccnc2c1CCCCC2S(=O)c1nc2ccccc2[nH]1 (stereo not given) | 7.42% |  |
| C=CCCCCCCCCC(=O)O | 0.117% |  |
| C=CCc1ccccc1OCC(O)CNC(C)C (stereo not given) |  | inactive |
| CCN(CCCCOC(=O)c1ccc(OC)c(OC)c1)C(C)Cc1ccc(OC)cc1 (stereo not given) | -72.7% |  |
| CN(C(=O)c1c(O)c2ccccc2n(C)c1=O)c1ccccc1 | 0.553% |  |
| C=C1C[C@H]2[C@@H]3C=C(C)C4=CC(=O)CC[C@]4(C)[C@H]3CC[C@]2(C)[C@@]1(OC(C)=O)C(C)=O | -3.5% |  |
| CC[N+](CC)(CC(=O)Nc1c(C)cccc1C)Cc1ccccc1 | 18% |  |
| CCCC(=O)O[C@]1(C(=O)CC)CC[C@H]2[C@@H]3CCC4=CC(=O)CC[C@]4(C)[C@H]3[C@@H](O)C[C@@]21C | 1.79% |  |
| CCCNC(C)(C)COC(=O)c1ccccc1 | -1.03% |  |
| CCCCNc1c(C(=O)OCC)c(C)nc2c1cnn2CC |  | inactive |
| C[C@@H](O)[C@H]1C(=O)N2C(C(=O)O)=C([C@H]3CCCO3)S[C@H]12 | -8.96% |  |
| CCOc1ccc(NC(C)=O)cc1 | 5.62% |  |
| CCN(CC)CCSC(=O)C(c1ccccc1)c1ccccc1 | 11.1% |  |
| OC[C@@H](O)[C@H](O)[C@H](O)[C@@H](O)CO |  | inactive |
| NS(=O)(=O)c1cc(C(=O)O)c(NCc2ccco2)cc1Cl |  | inactive |
| COc1ccc(-c2cc(C(F)F)nn2-c2ccc(S(N)(=O)=O)cc2)cc1F | 21.9% |  |
| CNc1c2c(nn1C)CCCC2 | -8.79% |  |

| Structure (SMILES) | activity change, negative = inhibition | Potency |
| --- | --- | --- |
| c1cnc(N2CCN(Cc3ccc4c(c3)OCO4)CC2)nc1 | 9.48% |  |
| N[C@@H](Cc1ccc(O)cc1)C(=O)O | 16.2% [at 11.5 µM] |  |
| OC(C#CCN1CCCC1)(c1ccccc1)c1ccccc1 | 1.25% |  |
| CN1C(=O)CC(c2ccccc2)C1=O (stereo not given) | 20.3% |  |
| CCOC(=O)[C@H](CCc1ccccc1)N[C@H]1CS[C@H](c2cccs2)CN(CC(=O)O)C1=O |  | inactive |
| N[C@H](Cc1c[nH]c2ccccc12)C(=O)O | -0.624% |  |
| CCOc1c(N2CCOCC2)cnn(C)c1=O | 6.51% |  |
| CCOC(CN1CCN(CC(C)C(=O)c2ccccc2)CC1)c1ccccc1 (stereo not given) | -12.9% [at 24.7 µM] |  |
| C=C(C)C(=O)OCC(O)CO (stereo not given) | -4.04% |  |
| NC(=O)C1(N2CCCCC2)CCN(CCCC(=O)c2ccc(F)cc2)CC1 | -0.0169% |  |
| O=C(/C=C/c1ccc(O)c(O)c1)O[C@@H]1C[C@@](OC(=O)/C=C/c2ccc(O)c(O)c2)(C(=O)O)C[C@@H](O)[C@@H]1O | 5.14% |  |
| CC(=O)O[C@H]1CC[C@@]2(C)C(=CC[C@@H]3[C@@H]2CC[C@]2(C)C(C(C)=O)=CC[C@@H]32)C1 | 9.57% |  |
| CC(C)Cc1ccc(C(C)C(=O)OCc2ccccn2)cc1 (stereo not given) | -5.86% |  |
| CC(=O)OCC(=O)Nc1cc(C#N)cc(NC(=O)COC(C)=O)c1Cl | 2.45% |  |
| CCOC(=O)c1cc(=O)c2c(OCC(COc3cccc4oc(C(=O)OCC)cc(=O)c34)OC(=O)[C@@H](N)CCCCN)cccc2o1 | 16.9% |  |
| CCN[C@H]1C[C@H](C)S(=O)(=O)c2sc(S(N)(=O)=O)cc21 |  | inactive |
| NCC1CCC(C(=O)Oc2ccc(CCC(=O)O)cc2)CC1 (stereo not given) | -2.72% |  |
| CCc1cccc2c(CCO)c[nH]c12 | 8.33% |  |
| Oc1ccc(Cl)cc1Cc1cc(Cl)ccc1O | -35% |  |
| CCC(CN)=C(c1ccccc1)c1ccccc1 | -18.4% |  |
